Screening data deposited in PubChem BioAssay by National Center for Advancing Translational Sciences (NCATS).
The list is not random: actives were taken first. Their share in the collection is about 18%.
PLK1 PBD inh: qHTS for Inhibitors of PLK1-PDB (polo-like kinase 1 - polo-box domain): Primary Screen; Serine/threonine-protein kinase PLK1 (Homo sapiens), P53350; Plk1 PBD binding of FITC phosphopeptide, fluorescence polarization; Potency, µM, for the others: max response, negative = inhibition, usual class: inhibitors; AID 720504, 2013; 360,000 compounds, 2.8% hits; note: series mostly up to about 57 µM; nearly all actives have a fitted effect of over 65% in size
DT40 TDP1 no CPT: qHTS for Inhibitors of human tyrosyl-DNA phosphodiesterase 1 (TDP1): qHTS in cells in absence of CPT. DT40 Tdp1-/- hTDP1 cells, no CPT, ATP luminescence, 48 h. Potency, µM (top dose mostly 46.2 µM), without a hit: at the top dose activity change, negative = growth inhibition, usual class: inhibitors. 420,000 compounds, 15% hits; note: nearly all actives have a fitted effect of over 55% in size
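Cells were dispensed at 400 per well, compounds added by pin tool, plates incubated ≥48 hr at 37 °C, then CellTiter-Glo added for 30 min at room temperature before luminescence reading. Line: DT40 Tdp1-/- complemented with hTDP1; camptothecin omitted.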
TDP1 inh: qHTS Assay for Inhibitors of Tyrosyl-DNA Phosphodiesterase (TDP1) | Tyrosyl-DNA phosphodiesterase 1 (Homo sapiens), Q9NUW8 | recombinant TDP1, AlphaScreen DNA substrate cleavage | Potency, µM (highest dose often 130 µM), without a hit: at the top dose activity change, negative = inhibition, actives largely listed as inhibitors | 350,000 compounds, 0.28% hits | AID 485290, 2010; note: nearly all actives have a fitted effect of over 40% in size
Target sequence (Q9NUW8 whole entry, looked up): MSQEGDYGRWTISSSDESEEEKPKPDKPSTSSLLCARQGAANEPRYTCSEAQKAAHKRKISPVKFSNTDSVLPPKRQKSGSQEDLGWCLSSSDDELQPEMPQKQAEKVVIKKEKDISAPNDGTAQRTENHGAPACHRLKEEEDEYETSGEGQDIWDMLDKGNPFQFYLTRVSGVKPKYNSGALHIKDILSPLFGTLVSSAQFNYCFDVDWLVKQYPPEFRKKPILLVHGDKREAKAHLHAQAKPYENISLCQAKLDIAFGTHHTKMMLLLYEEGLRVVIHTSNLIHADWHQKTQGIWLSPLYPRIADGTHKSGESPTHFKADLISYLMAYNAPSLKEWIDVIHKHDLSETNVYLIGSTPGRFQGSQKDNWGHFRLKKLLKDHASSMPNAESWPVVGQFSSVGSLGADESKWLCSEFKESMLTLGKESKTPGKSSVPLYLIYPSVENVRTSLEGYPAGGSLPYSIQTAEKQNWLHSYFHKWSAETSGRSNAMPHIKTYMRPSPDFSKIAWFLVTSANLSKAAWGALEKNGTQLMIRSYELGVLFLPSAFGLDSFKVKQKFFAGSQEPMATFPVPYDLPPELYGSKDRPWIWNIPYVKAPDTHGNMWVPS
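Recombinant human Tdp1 (E. coli-expressed, 1 nM final) preincubated with compounds 15 min at room temperature, then 5'-biotin/3'-phosphotyrosine-FITC DNA substrate (15 nM final) added for 5 min. AlphaScreen beads (10 ug/ml final) added 10 min; cleavage lowers signal.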
TDP1 cell CPT: qHTS for Inhibitors of human tyrosyl-DNA phosphodiesterase 1 (TDP1): qHTS in cells in presence of CPT. chicken DT40 Tdp1-/-;hTDP1 cells + 20 nM CPT, ATP luminescence, 48 h. Potency, µM (series often up to 46.2 µM), inactives show at the top dose activity change, negative = growth inhibition, hits mostly inhibitors. 420,000 compounds, 12% hits. AID 686979, 2013; note: nearly all actives have a fitted effect of over 55% in size
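Chicken DT40 Tdp1-/- cells stably complemented with human TDP1 were seeded at 400 cells/well in medium containing 20 nM camptothecin, exposed to pin-transferred compounds, and grown at 37 °C for at least 48 hr. Viability was read as ATP luminescence.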
VDR inh: Inhibitors of the vitamin D receptor (VDR): qHTS. 400,000 compounds, 0.93% hits. VDR-SRC2-3 peptide fluorescence polarization, 2 h. AID 504847, 2011. Vitamin D3 receptor (Homo sapiens), P11473. Potency, µM, for inactives: max response, negative = inhibition, usual class: inhibitors
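Two reagent solutions held at 4 deg C in the dark were dispensed, compounds pinned at 23 nl, and the mixture incubated 2 h at room temperature. Read-out: fluorescence polarization of VDR–SRC2-3 peptide binding.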
KAT2A inh: qHTS Assay for Inhibitors of GCN5L2; Histone acetyltransferase KAT2A (Homo sapiens), Q92830; GCN5L2 HAT assay, ThioGlo1 CoA-SH fluorescence; Potency, µM (highest dose often 58.9 µM), for inactives: at the highest dose activity change, negative = inhibition, most hits filed as inhibitors; 390,000 compounds, 0.21% hits
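Titration-based screen in which CoA formation is detected via maleimide probe ThioGlo1 (50uM) turning fluorescent on thiol reaction; substrates H3(1-25) 75uM and acetyl-CoA 70uM, GCN5L2 20nM, 20 min incubation at room temperature.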
The depositor's hits bear a star; ! = not active in a repeat. Calls come from the whole dose curve; as a rule, active = well fitted curve in the direction sought with a large enough effect; inconclusive = small, poorly fitted or top-dose-only effect, or another doubt; inactive = no such curve, though single readings can be large; an effect the other way counts as inactive or inconclusive. % is set by controls: 0 for no effect and ±100 for the full control effect; potency is the fitted concentration of half-maximal effect.

What do the screens show for `CCO[C@H]1OC(C(=O)N2CCN(Cc3ccc4c(c3)OCO4)CC2)=C[C@@H](C(C)(C)C)[C@@H]1CCCO`?
PLK1 PBD inh: -2%; DT40 TDP1 no CPT: inconclusive; TDP1 inh: 3%; TDP1 cell CPT: inconclusive; VDR inh: inconclusive; KAT2A inh: -2%

How did O=C(Cn1cc(S(=O)(=O)N2CCN(c3ccccc3F)CC2)c2ccccc2c1=O)Nc1ccc(F)cc1Cl do in these assays?
DT40 TDP1 no CPT: -12%; TDP1 inh: 2%; TDP1 cell CPT: -1%; VDR inh: -17%; KAT2A inh: -2%

Results for COc1ccc(-c2c(C(F)(F)F)nn(C)c2NC(=O)CSCC(=O)O)cc1 ?
PLK1 PBD inh: -4%; DT40 TDP1 no CPT: 0%; TDP1 inh: 3%; TDP1 cell CPT: 12%; VDR inh: -8%; KAT2A inh: 0%

How did CCOC(=O)[C@@H]1[C@H]2COc3ccc(Br)cc3[C@@H]2N2C(=O)N(c3cccc(F)c3)C(=O)[C@]12C do in these assays?
PLK1 PBD inh: 0%; DT40 TDP1 no CPT: inconclusive; TDP1 cell CPT: inconclusive; VDR inh: 13%

How did Cc1ccc(NC(=O)Cn2nc(C(F)(F)F)c3c2CCC3)cc1C do in these assays?
DT40 TDP1 no CPT: inconclusive; TDP1 inh: -4%; TDP1 cell CPT: inconclusive; VDR inh: inconclusive; KAT2A inh: 2%

Results for CC1CCN(c2ccccc2NC(=O)c2ccc(Br)o2)CC1 ?
PLK1 PBD inh: -11%; DT40 TDP1 no CPT: inconclusive; TDP1 inh: 8%; TDP1 cell CPT: 16µM*; VDR inh: -25%; KAT2A inh: -10%

How did COC(=O)CC1Oc2ccccc2-n2cc(-c3ccc(C)cc3)nc21 (stereo not drawn) do in these assays?
DT40 TDP1 no CPT: 3.3µM*; TDP1 inh: 6%; TDP1 cell CPT: 5.8µM*; VDR inh: 4%; KAT2A inh: -3%

How did COc1ccc(CNCc2ccc3c(c2)n(C)c(=O)n3C)cc1 do in these assays?
DT40 TDP1 no CPT: inconclusive; TDP1 inh: 4%; TDP1 cell CPT: inconclusive; VDR inh: 13%; KAT2A inh: -4%

Results for O=C(Nc1ccc(F)cc1)c1ccc(-n2cnnc2)cc1 ?
DT40 TDP1 no CPT: inconclusive; TDP1 inh: 2%; TDP1 cell CPT: -6%; VDR inh: 2%; KAT2A inh: -6%

What do the screens show for `O=C(N/N=C/c1sc(N2CCOCC2)nc1-c1ccccc1)c1ccccc1O`?
PLK1 PBD inh: -3%; DT40 TDP1 no CPT: inconclusive; TDP1 inh: 11%; TDP1 cell CPT: -29%; VDR inh: -1%; KAT2A inh: -19%

What do the screens show for `CCCCNC(=O)C(NC(=O)c1ccc(-c2ccccc2)cc1)C(=O)c1ccccc1` (stereo not drawn)?
PLK1 PBD inh: 1%; DT40 TDP1 no CPT: inconclusive; TDP1 cell CPT: inconclusive

Results for COc1nc2c(C)cccc2cc1-c1noc(-c2ccco2)n1 ?
PLK1 PBD inh: 0%; DT40 TDP1 no CPT: 0.15µM*; TDP1 inh: 5%; TDP1 cell CPT: -43%; VDR inh: 14%; KAT2A inh: 2%

Results for CCCCn1c(=N)n(CC(=O)c2ccc(Br)s2)c2ccccc21 ?
PLK1 PBD inh: -7%; DT40 TDP1 no CPT: 4.1µM*; TDP1 inh: 1%; TDP1 cell CPT: 5.2µM*; VDR inh: 4%; KAT2A inh: -4%

What do the screens show for `NCc1cn(Cc2ccccc2)nc1-c1ccccc1`?
DT40 TDP1 no CPT: inconclusive; TDP1 inh: 2%; TDP1 cell CPT: 11µM*; VDR inh: -9%

What do the screens show for `COCc1cc(=O)n2[nH]c(C)c(-c3ccc(Cl)cc3)c2n1`?
PLK1 PBD inh: -3%; DT40 TDP1 no CPT: 16µM*; TDP1 cell CPT: 13µM*

Results for Cc1c(CN2CCC(CO)(Cc3cccc(C(F)(F)F)c3)CC2)c2ccccc2n1C ?
PLK1 PBD inh: -3%; DT40 TDP1 no CPT: 16µM*; TDP1 inh: 5%; TDP1 cell CPT: 23µM*; VDR inh: -8%; KAT2A inh: -2%

What do the screens show for `COc1cc2c(NC3CCN(C)CC3)nc(N3CCCN(C)CC3)nc2cc1OCCCN1CCCCC1`?
DT40 TDP1 no CPT: 10µM*; TDP1 cell CPT: 18µM*

Results for Cn1nc(C(=O)Nc2ccccc2N2CCCC2)c2ccccc2c1=O ?
PLK1 PBD inh: 4%; DT40 TDP1 no CPT: inconclusive; TDP1 inh: 11%; TDP1 cell CPT: inconclusive; VDR inh: 13%; KAT2A inh: -11%

What do the screens show for `O=C(c1csnn1)N1CCC2(CCCN(c3ccncc3)C2)CC1`?
DT40 TDP1 no CPT: inconclusive; TDP1 cell CPT: 2%; VDR inh: inconclusive; KAT2A inh: 2%

How did CCc1c(O)nc(SCC(=O)N2CCc3cc(OC)c(OC)cc3[C@@H]2C)[nH]c1=O do in these assays?
PLK1 PBD inh: 2%; DT40 TDP1 no CPT: -4%; TDP1 cell CPT: 6%; VDR inh: -6%; KAT2A inh: -5%

What do the screens show for `CCCCN(C(=O)NC(=O)C1=C(N2CCOCC2)/C(=C/c2ccccc2)CC1)S(C)(=O)=O`?
PLK1 PBD inh: 34µM*!; DT40 TDP1 no CPT: -13%; TDP1 inh: 6%; TDP1 cell CPT: -4%; VDR inh: -9%; KAT2A inh: -13%

What do the screens show for `O=c1[nH]c2ccc(Cl)cc2c(-c2ccccc2)c1CN1CCOCC1`?
PLK1 PBD inh: inconclusive; DT40 TDP1 no CPT: 21µM*; TDP1 inh: 9%; TDP1 cell CPT: inconclusive; VDR inh: inconclusive; KAT2A inh: 0%

How did CCCN1CCN(C(=O)C(C)n2nc(C)c3sc4ccccc4c3c2=O)CC1 (stereo not drawn) do in these assays?
PLK1 PBD inh: -4%; DT40 TDP1 no CPT: 18µM*; TDP1 inh: 4%; TDP1 cell CPT: inconclusive; VDR inh: -1%; KAT2A inh: -1%

How did CCOC(=O)c1cc(-c2ccccc2C)n(CC2CC(c3ccc(OC)cc3)=NO2)n1 (stereo not drawn) do in these assays?
PLK1 PBD inh: -1%; DT40 TDP1 no CPT: inconclusive; TDP1 inh: 2%; TDP1 cell CPT: inconclusive; VDR inh: 0%; KAT2A inh: -15%
